The values below come from PubChem BioAssay (NCI).

What all share (experiment): NCI-60 one-dose screen, 48 h (100 = growth as untreated, 0 = no growth, -100 = all killed)
One assay concerns NCI-H23 lung. The settings on record: 10 µM unless noted.
A further assay has as its system NCI-H226 lung. The settings on record: 10 µM unless noted.
A further assay deals with NCI-H322M lung. Particulars: 10 µM unless noted.
Another assay relates to NCI-H460 lung. Particulars: 10 µM unless noted.
Another assay deals with HOP-92 NSCLC. Particulars: 10 µM.
The subject of a further assay is NCI-H522 lung. The settings on record: 10 µM.
Another assay has as its system A549/ATCC NSCLC. Particulars: 10 µM unless noted.
The subject of the next assay is 786-0 renal. The settings on record: 10 µM unless noted.
A further assay concerns COLO 205 colon. The settings on record: 10 µM unless noted.
A further assay has as its system DU-145 prostate. The settings on record: 10 µM unless noted.
For another assay, the system named is K-562 leukemia. The settings on record: 10 µM unless noted.
In the next assay the test system is MDA-MB-231 breast. The settings on record: 10 µM unless noted.
For the next assay, the system named is RXF 393 renal. Particulars: 10 µM unless noted.
The test system of another assay is SF-268 CNS. Particulars: 10 µM unless noted.
In the next assay the test system is SF-295 CNS. The settings on record: 10 µM unless noted.
In the next assay the test system is SF-539 CNS. Particulars: 10 µM unless noted.
The next assay concerns UACC-257 melanoma. Particulars: 10 µM unless noted.
The next assay deals with M14 melanoma. Particulars: 10 µM unless noted.
The test system of the next assay is MALME-3M melanoma. The settings on record: 10 µM unless noted.

The panel holds about 83,000 compounds, 20% with a hit somewhere; the sample as a whole holds those more often.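 Results are percent growth after 48 hours of single-concentration exposure. 100 means growth as in untreated cells, lower positive values show inhibition; negative values down to -100 show cell death.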 Values without a mark were called inactive. The source made the active and inactive calls. How the source made its calls: active means growth percent below 10; inactive means the rest.

In the case of `COc1ccc(OC)c(Cn2cc3c(c2-c2ccccc2)CCc2cnoc2-3)c1`, the growth was 60.8% with NCI-H23 lung; 78.8% in the assay with NCI-H226 lung; 57.5% in the assay on NCI-H322M lung; 22.7% in the assay on NCI-H460 lung; 59.8% in the assay with HOP-92 NSCLC; 56.4% in the assay on NCI-H522 lung. The growth is 50.8% with A549/ATCC NSCLC; 66.6% in the assay with 786-0 renal; 35.9% in the assay on COLO 205 colon; 94.7% in the assay on DU-145 prostate; 16.6% in the assay with K-562 leukemia; 64.7% with MDA-MB-231 breast. Further, the growth was 80% with RXF 393 renal; 71.8% with SF-268 CNS; 22.8% in the assay with SF-295 CNS; 54.9% in the assay with SF-539 CNS; 79.5% with UACC-257 melanoma; 50.7% with M14 melanoma.

On to `N=c1c2c(=O)n3c(nc2nc2sc4ccc(Cl)cc4n12)-c1ccccc1Sc1ccccc1-3`, for which the growth in the assay with NCI-H23 lung is 8.13% (active); with NCI-H226 lung, 29.1%; with NCI-H322M lung, 16.4%; in the assay on NCI-H460 lung, 10.7%; in the assay on HOP-92 NSCLC it was 6.89% (active); in the assay with NCI-H522 lung it was 12.9%. Also, the growth in the assay on A549/ATCC NSCLC is 22.4%; in the assay on 786-0 renal, 24.6%; in the assay with COLO 205 colon, 11.9%; with DU-145 prostate it was 38.4%; with K-562 leukemia, 19.8%; in the assay with MDA-MB-231 breast, 7.92% (active). Also, the growth in the assay on RXF 393 renal was 38.2%; with SF-268 CNS it was 42.2%; in the assay on SF-295 CNS it was 5.48% (active); in the assay on SF-539 CNS it was 27.2%; with UACC-257 melanoma, 29.9%; in the assay on M14 melanoma, 21.6%.

Turning to `CCOC(=O)C1CCCN1C(=O)C1(NC(C)=O)CCCC1` (stereo unspecified), the growth was 100% in the assay with NCI-H23 lung; 104% in the assay with NCI-H226 lung; 91.3% in the assay with NCI-H322M lung; 98.2% in the assay on NCI-H460 lung; 84.7% in the assay with HOP-92 NSCLC; 107% in the assay with NCI-H522 lung. Besides, the growth in the assay with A549/ATCC NSCLC was 101%; with 786-0 renal, 102%; in the assay on COLO 205 colon, 105%; in the assay on DU-145 prostate, 103%; in the assay on K-562 leukemia it was 110%; in the assay with MALME-3M melanoma it was 96.7%. The growth was 121% with MDA-MB-231 breast; 110% in the assay on RXF 393 renal; 104% in the assay on SF-295 CNS; 95.8% with SF-539 CNS; 102% in the assay with UACC-257 melanoma; 95.2% in the assay on M14 melanoma.

For `CCOc1ccccc1/C=N\N=C(N/N=C/c1ccccc1OCC)N/N=C/c1ccccc1OCC`, the growth in the assay with NCI-H23 lung was 18.8%; in the assay with NCI-H226 lung, 20.3%; with NCI-H322M lung, 11.3%; in the assay on NCI-H460 lung it was 1.36% (active); with HOP-92 NSCLC, -21.1% (active); in the assay on NCI-H522 lung it was 1.5% (active). Further, the growth in the assay with A549/ATCC NSCLC was 9.6% (active); in the assay on 786-0 renal it was 22.9%; in the assay on COLO 205 colon, -38.9% (active); with DU-145 prostate it was 16.1%; in the assay on K-562 leukemia, 21.4%; with MALME-3M melanoma, 24.1%. Besides, the growth was 9.5% (active) in the assay on MDA-MB-231 breast; 19.2% in the assay on RXF 393 renal; 9.61% (active) with SF-295 CNS; 7.38% (active) in the assay on UACC-257 melanoma; 32.3% in the assay on M14 melanoma.

`NC(N)=N/N=C/c1cccc(Br)c1`: the growth is 97.6% with NCI-H23 lung; 88.7% in the assay with NCI-H226 lung; 91.2% in the assay on NCI-H322M lung; 104% with NCI-H460 lung; 88.9% in the assay on HOP-92 NSCLC; 100% with NCI-H522 lung. Further, the growth in the assay on A549/ATCC NSCLC is 98.8%; with 786-0 renal it was 94.2%; in the assay on COLO 205 colon, 90.2%; in the assay on DU-145 prostate, 118%; with K-562 leukemia, 93.6%; with MALME-3M melanoma, 100%. For the same molecule, the growth in the assay with MDA-MB-231 breast was 105%; in the assay with RXF 393 renal it was 95.8%; in the assay on SF-295 CNS it was 99.3%; in the assay with SF-539 CNS, 101%; with UACC-257 melanoma it was 106%; in the assay on M14 melanoma, 92.8%.

With `COc1cc(Cn2ccc3c2-c2oncc2CC3)cc(OC)c1`, the growth is 30.1% in the assay with NCI-H23 lung; 67.4% with NCI-H226 lung; 33.2% in the assay with NCI-H322M lung; 7.4% (active) in the assay on NCI-H460 lung; 57.5% with HOP-92 NSCLC; 29.3% with NCI-H522 lung. For the same molecule, the growth was 36% in the assay on A549/ATCC NSCLC; 50.9% with 786-0 renal; 26.1% in the assay on COLO 205 colon; 43.7% with DU-145 prostate; 24.9% in the assay on K-562 leukemia; 44.1% in the assay on MDA-MB-231 breast. For the same molecule, the growth with RXF 393 renal was 54.6%; with SF-268 CNS it was 50%; in the assay with SF-295 CNS it was 24.2%; with SF-539 CNS, 19.6%; in the assay with UACC-257 melanoma, 53.4%; with M14 melanoma, 12.7%.

For `O=c1oc2ccc3ccccc3c2cc1-c1ccnc2[nH]c(=S)[nH]c(=O)c12`, the growth with NCI-H23 lung is 94.7%; with NCI-H226 lung it was 94.5%; in the assay on NCI-H322M lung, 92.9%; with NCI-H460 lung, 103%; in the assay with HOP-92 NSCLC, 88.3%; with NCI-H522 lung it was 88%. Besides, the growth in the assay with A549/ATCC NSCLC was 97%; in the assay with 786-0 renal it was 97.5%; in the assay with COLO 205 colon, 111%; with DU-145 prostate it was 106%; in the assay on K-562 leukemia it was 93.4%; in the assay with MDA-MB-231 breast, 87.4%. In addition, the growth in the assay on RXF 393 renal is 118%; in the assay with SF-268 CNS, 98.7%; in the assay on SF-295 CNS it was 101%; in the assay with SF-539 CNS, 103%; with UACC-257 melanoma it was 98.9%; in the assay with M14 melanoma, 105%.

With `O=C(/C=C/c1c[nH]c2ccccc12)c1cc2ccccc2o1`, the growth in the assay with NCI-H23 lung is 97.2%; in the assay on NCI-H226 lung it was 100%; in the assay with NCI-H322M lung, 99.7%; in the assay on NCI-H460 lung, 107%; with HOP-92 NSCLC it was 83.2%; in the assay with NCI-H522 lung it was 79.8%. Also, the growth with A549/ATCC NSCLC is 89.5%; with 786-0 renal it was 86.6%; in the assay on COLO 205 colon, 130%; in the assay with DU-145 prostate, 95.6%; in the assay on K-562 leukemia, 37.2%; with MDA-MB-231 breast it was 84.6%. The growth is 114% with RXF 393 renal; 80.6% in the assay with SF-268 CNS; 91% with SF-295 CNS; 82.1% with SF-539 CNS; 98.4% in the assay with UACC-257 melanoma; 84.2% in the assay with M14 melanoma.

On to `COc1cc(CNC(=O)CCCC/C=C/C(C)C)ccc1OCc1nnc(Nc2ccccc2F)o1`, for which the growth in the assay with NCI-H23 lung is 63.8%; with NCI-H226 lung it was 64.5%; in the assay on NCI-H322M lung, 86.1%; in the assay on NCI-H460 lung, 80.3%; with HOP-92 NSCLC, 56.4%; with NCI-H522 lung, 60.3%. Moreover, the growth was 105% in the assay with A549/ATCC NSCLC; 12% in the assay on 786-0 renal; 104% in the assay with COLO 205 colon; 88.7% in the assay on DU-145 prostate; 60.4% in the assay on K-562 leukemia; 63.9% in the assay with MDA-MB-231 breast. Moreover, the growth is 68.8% in the assay on RXF 393 renal; 45.5% in the assay with SF-268 CNS; 48% with SF-295 CNS; 48.2% with SF-539 CNS; 98.2% in the assay on UACC-257 melanoma; 99.7% with M14 melanoma.
